Consider 25 compounds from PubChem BioAssay (EPA / NIEHS).

Results filed as inconclusive are left out. Calls of active or inactive are those of the source. Rule for the calls, unless noted: active = hit-call score of the fitted dose curve at least 0.9, where 1 is the maximum; inactive = score below 0.9.

A short description of assay [1]: ACEA_ER_80hr: ACEA Biosciences xCELLigence Real-Time Cell Analysis on Estrogen Receptor Agonism for Proliferation (AID 2282667; active = hit-call score of the fitted dose curve at least 0.9, where 1 is the maximum). The conditions noted are these: T47D proliferation, impedance (xCELLigence), 80 h. In short, it runs like this: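 Real-time electrical impedance tracked growth of the human breast line T47D, with the 80 h post-dosing value used. Dosing spanned eight 1:4 steps down from a 100 uM final top concentration, run in duplicate.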

Assay [2] is described as follows: ATG_CRE_CIS: Attagene CIS-FACTORIAL HepG2 Assay for human cAMP Responsive Element (CRE) binding protein 3 (AID 2282926). The conditions noted are these: HepG2 CRE cis-reporter, Attagene multiplexed mRNA; actives raise or lower the signal. In outline:
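Assay format: transient reporter transfection of HepG2, 24 h treatment, total RNA isolation with DNase I step. Reporter abundance read by fluorescence after PCR and capillary separation; DMSO-normalised gain or loss fitting.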

Assay [3] has as its target CCAAT/enhancer-binding protein beta (Homo sapiens) (UniProt P17676). Kind of assay: ATG_C_EBP_CIS: Attagene CIS-FACTORIAL HepG2 Assay for human CCAAT/Enhancer Binding Protein (C/EBP) beta (AID 2282927). Conditions: HepG2 Attagene cis-factorial transcription factor reporter; actives raise or lower the signal. In short, it runs like this:
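HepG2, transient MRTU transfection, 24 h treatment. RT-PCR plus CE fluorescence; DMSO negative control, bidirectional fit.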

A short description of assay [4]: ATG_CMV_CIS: Attagene CIS-FACTORIAL HepG2 Assay for human CMV (Internal Marker) (AID 2282928).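 Note: endpoint acts as a background internal control marker rather than a target.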 Conditions: HepG2 CMV promoter reporter, transcription factor profiling; actives raise or lower the signal. In short, it runs like this:
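Reporter transcripts from transfected HepG2 cells are isolated after 24 h of chemical dosing, reverse-transcribed and amplified. Fragments labeled with 6-FAM are cut with HpaI and quantified by capillary electrophoresis; DMSO defines baseline.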

Assay [5] is described as follows: ATG_DR4_LXR_CIS: Attagene CIS-FACTORIAL HepG2 Assay for human Liver X Receptor (LXR), DR4 submotif (AID 2282929). Conditions: HepG2 Attagene DR4 cis-reporter, mRNA transcription; actives raise or lower the signal. In short, it runs like this: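 Transiently transfected HepG2 liver cells; cis-regulated reporters; 24 h dosing. RT-PCR plus CE read-out of reporter mRNA. DMSO baseline, bidirectional curve fitting.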

The target of assay [6] is Aryl hydrocarbon receptor (Homo sapiens) (UniProt P35869). Kind of assay: ATG_Ahr_CIS: Attagene CIS-FACTORIAL HepG2 Assay for human Aryl Hydrocarbon Receptor (Ahr) (AID 2282930). The conditions noted are these: HepG2 AhR cis-factorial reporter transcription; actives raise or lower the signal. In short, it runs like this:
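Endogenous factor activity is tracked through cis-promoter reporter units transfected into HepG2 cells. Transcript levels at 24 h are read by fluorescent RT-PCR and capillary electrophoresis, with activity in either direction scored relative to DMSO.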

A short description of assay [7]: ATG_AP_1_CIS: Attagene CIS-FACTORIAL HepG2 Assay for human Activator Protein 1 (AP-1) (AID 2282931). Conditions: HepG2 Attagene cis-factorial AP-1 reporter mRNA; actives raise or lower the signal. In outline:
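We transfected HepG2 cells transiently with a set of cis-regulated reporter transcription units, dosed them for 24 h, and quantified reporter mRNA via RT-PCR and capillary electrophoresis, scoring gain or loss of signal relative to DMSO.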

Assay [8] can be described thus: ATG_BRE_CIS: Attagene CIS-FACTORIAL HepG2 Assay for human Bone Morphogenetic Protein (BMP) Response Element (BRE) (AID 2282933). Conditions: HepG2 BMP response element reporter, Attagene transcription factor profiling; actives raise or lower the signal. In outline:
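A HepG2 multiplex reporter system measured inducible reporter mRNA 24 h post-dosing. Detection: RT-PCR, 6-FAM primer extension, HpaI digestion, capillary electrophoresis. Activity fitted bidirectionally relative to DMSO.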

Assay [9] addresses Retinoic acid receptor alpha (Homo sapiens) (UniProt P10276). Kind of assay: ATG_DR5_RAR_CIS: Attagene CIS-FACTORIAL HepG2 Assay for human Retinoic Acid Receptor Alpha (RARE), DR5 submotif (AID 2282934).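 For AC50: reporter responds to endogenous RAR alpha beta and gamma in HepG2 not RARA alone.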 Conditions: HepG2 Attagene cis-factorial RARE DR5 reporter, mRNA; actives raise or lower the signal. In short, it runs like this: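 After 24 h of chemical exposure, transiently transfected HepG2 cells were lysed for total RNA; the DR5-regulated reporter transcript was quantified via RT-PCR and capillary electrophoresis, with activity fitted bidirectionally against DMSO.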

A short description of assay [10]: ATG_AP_2_CIS: Attagene CIS-FACTORIAL HepG2 Assay for human Activator Protein 2 (AP-2) (AID 2282932). Conditions: HepG2 AP-2 cis-reporter, Attagene transcription factor profiling; actives raise or lower the signal. In outline: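 Liver-derived HepG2 line, cis-reporter system measuring endogenous factors; 24 h dosing; reporter mRNA detected by fluorescent RT-PCR and capillary electrophoresis.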

Chain of Aryl hydrocarbon receptor (Homo sapiens) (P35869 whole entry, looked up): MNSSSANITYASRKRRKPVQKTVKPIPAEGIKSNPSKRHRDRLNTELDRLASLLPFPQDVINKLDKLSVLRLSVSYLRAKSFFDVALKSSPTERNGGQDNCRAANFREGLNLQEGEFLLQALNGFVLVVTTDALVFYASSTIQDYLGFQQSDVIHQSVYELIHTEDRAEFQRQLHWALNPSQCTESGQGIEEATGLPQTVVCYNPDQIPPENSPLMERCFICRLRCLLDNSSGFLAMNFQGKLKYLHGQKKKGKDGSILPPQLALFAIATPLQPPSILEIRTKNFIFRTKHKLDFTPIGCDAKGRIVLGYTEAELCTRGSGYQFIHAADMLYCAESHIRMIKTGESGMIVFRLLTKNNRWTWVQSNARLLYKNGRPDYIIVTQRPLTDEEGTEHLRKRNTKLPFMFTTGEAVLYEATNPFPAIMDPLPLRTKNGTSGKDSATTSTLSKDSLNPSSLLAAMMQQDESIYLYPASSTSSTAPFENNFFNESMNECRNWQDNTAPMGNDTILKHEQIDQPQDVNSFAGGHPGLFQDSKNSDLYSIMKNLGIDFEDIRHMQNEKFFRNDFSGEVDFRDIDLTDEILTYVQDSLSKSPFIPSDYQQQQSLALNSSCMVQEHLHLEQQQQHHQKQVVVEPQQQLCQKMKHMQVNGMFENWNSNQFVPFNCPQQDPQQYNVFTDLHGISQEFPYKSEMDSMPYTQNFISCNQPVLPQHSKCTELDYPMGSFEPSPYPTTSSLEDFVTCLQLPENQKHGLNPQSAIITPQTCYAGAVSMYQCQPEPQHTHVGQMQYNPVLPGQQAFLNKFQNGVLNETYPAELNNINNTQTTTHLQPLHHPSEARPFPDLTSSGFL
Chain of Retinoic acid receptor alpha (Homo sapiens) (P10276 whole entry, looked up): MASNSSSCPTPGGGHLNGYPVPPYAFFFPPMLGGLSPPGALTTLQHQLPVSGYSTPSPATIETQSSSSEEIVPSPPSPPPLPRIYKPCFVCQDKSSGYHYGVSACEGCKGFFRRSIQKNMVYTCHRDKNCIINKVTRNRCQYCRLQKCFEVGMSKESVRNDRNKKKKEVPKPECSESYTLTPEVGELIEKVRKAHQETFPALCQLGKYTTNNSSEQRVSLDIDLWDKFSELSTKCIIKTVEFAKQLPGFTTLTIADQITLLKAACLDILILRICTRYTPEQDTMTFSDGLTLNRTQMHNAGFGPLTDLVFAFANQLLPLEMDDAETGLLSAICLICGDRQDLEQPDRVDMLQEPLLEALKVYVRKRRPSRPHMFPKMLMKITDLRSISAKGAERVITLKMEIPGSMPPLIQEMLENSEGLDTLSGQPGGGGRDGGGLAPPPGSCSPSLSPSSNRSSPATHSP
Chain of CCAAT/enhancer-binding protein beta (Homo sapiens) (P17676 whole entry, looked up): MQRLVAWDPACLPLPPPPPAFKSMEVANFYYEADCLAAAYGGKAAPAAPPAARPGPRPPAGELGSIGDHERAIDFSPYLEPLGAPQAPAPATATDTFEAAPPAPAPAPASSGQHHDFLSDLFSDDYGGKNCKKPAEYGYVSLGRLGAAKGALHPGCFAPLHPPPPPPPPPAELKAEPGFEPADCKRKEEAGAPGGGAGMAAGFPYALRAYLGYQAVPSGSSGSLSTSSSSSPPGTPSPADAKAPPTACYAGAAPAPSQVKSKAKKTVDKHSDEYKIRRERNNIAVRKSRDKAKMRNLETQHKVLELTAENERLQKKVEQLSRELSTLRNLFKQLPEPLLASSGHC

As to `CCc1cccc(C)c1N(C(=O)CS(=O)(=O)O)C(C)COC` (configuration not stated), the compound was called inactive in [1], in assay [2], in assay [3], in assay [4], in assay [5] and in [6]. In addition, the call in [7], in assay [8] and in assay [9] was inactive.

For the compound `CC(C)c1cccc(C(C)C)c1N`, the outcome in assay [1], in assay [2], in assay [3], in assay [4], in assay [5] and in assay [6] was inactive. Besides, the call in [7], in [10] and in [9] was inactive.

Take `N#Cc1ccc(C(c2ccc(C#N)cc2)n2cncn2)cc1`: the outcome in [1], in assay [2], in [3], in assay [4], in [5] and in assay [6] was inactive. Further, the compound was classed as inactive in assay [7], in assay [8] and in assay [9].

As for `CCCCCCCCCCCCC`, the outcome in assay [1], in [2], in assay [3], in assay [4], in assay [5] and in [6] was inactive. The outcome in assay [7] and in assay [9] was inactive.

`CCC(C)C(=O)OCCc1ccccc1` (configuration not stated): in [1], the concentration at half-maximal activity (AC50) is 1.68 µM (active). Moreover, the outcome in assay [2], in assay [3], in assay [4], in [5], in assay [6] and in assay [10] was inactive. The compound was called inactive in assay [8] and in [9].

Regarding `C=C(C)C(=O)OCCOC(=O)C(=C)C`, the compound was classed as inactive in [1], in [2], in assay [3], in assay [4], in assay [5] and in assay [6]. For the same compound, the call in [10], in assay [8] and in assay [9] was inactive.

As to `COC(=O)c1ccccc1C`, the call in assay [1], in [2], in assay [3], in assay [4], in assay [5] and in assay [6] was inactive. Moreover, the result in [10] and in [9] was inactive.

Turning to `O=C(Nc1ccccc1)c1cc(Cl)ccc1O`, the outcome in [1], in [4] and in assay [5] was inactive. Moreover, the concentration at half-maximal activity (AC50) is 3.19 µM (active) in [2], 3.35 µM (active) in assay [3], 3.62 µM (active) in assay [6] and 4.11 µM (active) in assay [9].

For the compound `CC(C)(O)Cc1ccccc1`, the result in assay [1], in assay [2], in assay [3], in assay [4], in assay [5] and in assay [6] was inactive. Besides, the compound was called inactive in [10] and in [9].

As to `O=C(O)CC(C(=O)O)S(=O)(=O)O` (configuration not stated), the compound was called inactive in assay [1], in assay [2], in assay [3], in assay [4], in [5] and in [6]. Further, the result in assay [8] and in [9] was inactive.

Regarding `Cc1ccc2c(c1)CCCN2`, the compound was classed as inactive in assay [1], in assay [2], in [3], in [4], in assay [5] and in assay [10]. Also, the outcome in assay [8] and in [9] was inactive. Also, the AC50 in assay [6] was 20.2 µM (active).

As to `CC(=O)OC1CCCCC1`, the compound was called inactive in assay [1], in assay [2], in assay [3], in assay [4], in [5] and in [6]. Further, the call in [10], in assay [8] and in assay [9] was inactive.

Consider `CCC(C)C(=O)OC` (configuration not stated), for which, in assay [1], the half-maximal activity concentration (AC50) is 0.0271 µM (active). For the same compound, the compound was called inactive in [2], in [3], in [4], in assay [5], in [6] and in [10]. Also, the compound was called inactive in assay [8] and in assay [9].

`COC(OC)(C(=O)c1ccccc1)c1ccccc1`: the call in [1], in assay [2], in assay [3], in assay [4], in [6] and in assay [10] was inactive. In addition, the compound was classed as inactive in [8] and in assay [9]. Moreover, the half-maximal activity concentration (AC50) in assay [5] was 49.8 µM (active).

On to `CC(C)=NNC(N)=S`, for which the compound was classed as inactive in assay [1], in assay [2], in [3], in [4], in assay [5] and in assay [6]. Moreover, the call in assay [10], in [8] and in assay [9] was inactive.

As for `CCCCOC(=O)CCC(C)=O`, the call in assay [1], in assay [2], in assay [3], in assay [4], in assay [5] and in [6] was inactive. In addition, the compound was classed as inactive in assay [10], in [8] and in assay [9].

On to `C[Si](C)(C)N[Si](C)(C)C`, for which the result in assay [1], in assay [2], in assay [3], in assay [4], in assay [5] and in [6] was inactive. Further, the compound was classed as inactive in assay [10], in [8] and in [9].

Turning to `CCOC(=O)c1ccccc1C`, the result in assay [1], in assay [2], in assay [3], in [4], in assay [5] and in assay [6] was inactive. Further, the compound was called inactive in [10] and in assay [9].

Turning to `Cc1noc(NS(=O)(=O)c2ccc(N)cc2)c1C`, the call in [1], in [2], in assay [3], in [4], in assay [5] and in [6] was inactive. The compound was classed as inactive in assay [7], in assay [8] and in assay [9].

`CCCCNS(=O)(=O)c1ccc(C)cc1`: the outcome in [1], in [2], in [3], in assay [4], in assay [5] and in assay [6] was inactive. In addition, the outcome in assay [10], in [8] and in assay [9] was inactive.

For `CC1=CC(C)C(C=O)CC1` (configuration not stated), the call in assay [1], in assay [2], in assay [3], in assay [4], in assay [5] and in [10] was inactive. Further, the outcome in [8] and in assay [9] was inactive. Moreover, the AC50 in assay [6] was 8.87 µM (active).

Regarding `CC(C)OC(=O)c1ccccc1`, the compound was called inactive in assay [1], in [2], in assay [3], in [4], in assay [5] and in assay [6]. The call in [7] and in [9] was inactive.

For the compound `Oc1ccccc1Cc1ccccc1O`, the compound was called inactive in assay [1], in assay [2], in assay [3], in assay [4], in assay [6] and in assay [10]. Also, the compound was classed as inactive in assay [8] and in assay [9]. Also, the half-maximal activity concentration (AC50) in assay [5] was 114 µM (active).

For the compound `CC1OC(=O)C(C)OC1=O` (configuration not stated), the AC50 in assay [1] is 0.169 µM (active). Besides, the result in assay [2], in assay [3], in assay [4], in [5], in [6] and in assay [10] was inactive. Besides, the outcome in assay [8] and in assay [9] was inactive.

Turning to `Nc1ccc(C(=O)OCCCOC(=O)c2ccc(N)cc2)cc1`, the compound was classed as inactive in assay [1], in assay [2], in assay [3], in assay [4], in assay [5] and in assay [6]. In addition, the compound was called inactive in [10], in [8] and in assay [9].
